# DT40 TDP1 no CPT: qHTS for Inhibitors of human tyrosyl-DNA phosphodiesterase 1 (TDP1): qHTS in cells in absence of CPT. 420,000 compounds, 15% hits. Potency, µM (top dose mostly 46.2 µM), actives largely listed as inhibitors. AID 686978, 2013. DT40 Tdp1-/- hTDP1 cells, no CPT, ATP luminescence, 48 h; also: nearly all actives have a fitted effect of over 55% in size
#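 Readout: luminescence from CellTiter-Glo after 30 min in the dark at RT. Cells: DT40 Tdp1-/- with stable hTDP1, 400/well. Exposure: compounds alone, ≥48 hr, 37 °C.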
# IL1B secr inh: blocks inflammasome-driven IL-1 beta release; 360,000 compounds, 4.7% hits; AID 743279; activity change, % at 57.5 µM; THP-1 LPS/ATP IL-1B secretion, AlphaLISA, 16 h; active compounds read low; in the data active = activity change below about -50%; inconclusive = mostly about -30% to -49%
#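 Secreted IL-1B measured by AlphaLISA bead assay after 16 h compound exposure of THP-1 cells; compounds (final up to 57.5 uM) added 1 h before LPS (250 ng/mL) and ATP (1.25 mM) stimulation; lower signal means less secretion.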
# TDP1 cell CPT: DT40-hTDP1 cell growth loss with CPT; chicken DT40 Tdp1-/-;hTDP1 cells + 20 nM CPT, ATP luminescence, 48 h; Potency, µM (highest dose often 46.2 µM), actives largely listed as inhibitors; 420,000 compounds, 12% hits; also: nearly all actives have a fitted effect of over 55% in size
#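 Chicken DT40 Tdp1-/- cells complemented with human TDP1, 400 cells/well, exposed to compounds plus 20 nM camptothecin for at least 48 h at 37 C; viability read as ATP content by CellTiter-Glo luminescence.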
# HT1080NT lethal: kills 2HG-producing HT-1080-NT fibrosarcoma cells; Potency, µM (series often up to 46.1 µM), most hits filed as cytotoxic; AID 686970; 360,000 compounds, 1.6% hits; HT-1080-NT fibrosarcoma viability, CellTiter-Glo ATP luminescence, 48 h;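 also: NT is the 2HG producing partner of a matched IDH1 knockdown line; nearly all actives have a fitted effect of over 55% in size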
#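 Toxicity toward the 2HG-producing NT line was scored as %Activity, normalised to DMSO and no-cell wells, from CellTiter-Glo luminescence after 48 hours' treatment.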
# HT1080 IDH1KD tx: toxicity to HT-1080 IDH1 knockdown cells (counter line). HT-1080 IDH1 knockdown viability, ATP luminescence, 48 h. Potency, µM (doses to about 46.1 µM), usual class: cytotoxic. 360,000 compounds, 2% hits. AID 686971
#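 IDH1KD HT-1080 cells, 750/well, RPMI + 5% FBS; compound pinned after 2 h settling; 48 h, 37 °C; CellTiter-Glo luminescence; % activity normalised to DMSO and no-cell wells; curves fitted, classed by r2 and efficacy.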
# A number is an active result; n = inactive; u = inconclusive; x = no result shown; [ ] = remark or other dose. Hits are enriched below; roughly 19% of the tested compounds scored in any of these assays. Unless noted, calls follow the shape of the dose curve; as a rule, active = well fitted curve in the direction sought with a large enough effect; inconclusive = small, poorly fitted or top-dose-only effect, or another doubt; inactive = no such curve, though single readings can be large; an effect the other way counts as inactive or inconclusive.
SMILES,DT40 TDP1 no CPT,IL1B secr inh,TDP1 cell CPT,HT1080NT lethal,HT1080 IDH1KD tx
Cc1ccc(OCc2cc(C(=O)N(C)Cc3cnn(-c4ccccc4C)c3)no2)cn1,18µM,n,12µM,18µM,21µM
Cc1c(C(=O)N(C)c2ccc(Cl)cc2)cnn1-c1ccccc1,4.6µM,n,u,n,n
Cc1cc(C(=O)N2CCN(c3ccccc3)CC2)c2c(C)nn(-c3cccc(F)c3)c2n1,16µM,x,u,x,x
Cc1sc2nc(CN(Cc3cccs3)C(=O)NC3CCCCC3)[nH]c(=O)c2c1C,u,u,23µM,u,u
CCCC(=O)NC(Nc1cccc(C(F)(F)F)c1)C(Cl)(Cl)Cl (configuration not stated),21µM,n,u,u,u
O=C(Cc1c(F)cccc1Cl)Nc1nccs1,n,n,u,n,n
OC(c1ccc(F)c(F)c1)c1nc(-c2cccc(F)c2)cs1 (configuration not stated),u,n,14.6µM,u,u
COc1ccc(CCC(=O)N2c3ccccc3N=C(c3ccc(C(F)(F)F)cc3)C2C(=O)NC(C)C)cc1 (configuration not stated),u,n,23µM,u,u
Cc1ccc(-n2nc3c(N4CCC(C(=O)N5CCN(C)CC5)CC4)nnc(C)c3c2C)cc1,n,n,n,n,n
FC(F)(F)c1nc2ccccc2n2c(-c3ccc(Cl)cc3Cl)nnc12,21µM,n,21µM,u,u
CCOC(=O)Cn1c(S(=O)(=O)Cc2cccc(F)c2)nc(-c2ccccc2)c1-c1ccccc1,10µM,n,8.2µM,n,7.1µM
CN1CCN(C(c2ccccc2)c2ccccc2)CC1,u,n,u,u,n
C[C@H](CO)N1C[C@H](C)[C@@H](CN(C)S(=O)(=O)c2ccc3c(c2)OCCCO3)OCc2cn(nn2)CCCC1=O,n,n,n,n,n
COc1ccc2[nH]c(=O)c(CN(Cc3cccnc3)C(=S)NCC3CCCO3)cc2c1 (configuration not stated),21µM,n,18µM,n,n
COc1ccccc1N1CCN(C(=O)CCc2ccc(S(=O)(=O)NCC(C)C)cc2)CC1,23µM,n,u,n,n
CNc1c(Cl)cc(C=O)cc1Cl,n,x,n,x,x
Cn1c(C(=O)N2CCN(c3ncccn3)CC2)cc2c(=O)n(C)c3ccccc3c21,21µM,n,u,n,n
CCCCOC(=O)c1ccc(Nc2nc3ccccc3c3nnc(C)n23)cc1,21µM,x,16µM,x,x
COc1ccc(CNC(=O)C(C)N2C(=O)NC(c3ccccc3)(c3ccccc3)C2=O)cc1 (configuration not stated),n,u,n,n,n
Cc1cc(N2CCN(C)CC2)nc2ccc(NC(=O)Nc3ccc(F)cc3F)cc12,n,x,u,x,x
CC(NC(=O)Cc1cccs1)C(c1cccs1)N1CCOCC1 (configuration not stated),n,n,n,n,n
COc1ccc(S(=O)(=O)c2ccc(OC)c(OC)c2)cc1OC,n,n,n,n,n[9.24 µM]
O=C(Cc1cccc([N+](=O)[O-])c1)Nc1ccccc1,n,n,n,n,n
COc1ccccc1CNc1nc2cc(-c3ccccc3C)sc2c(=O)n1C,23µM,n,u,u,u
COc1ccc([C@H]2C[C@@H](O)[C@H](n3cc(C4CC4)nn3)CN2CC2CCCCC2)cc1,n,n,n,n,n
SMILES,DT40 TDP1 no CPT,IL1B secr inh,TDP1 cell CPT,HT1080NT lethal,HT1080 IDH1KD tx
CCOC(=O)C1=C[C@@H](C(C)(C)C)N(S(=O)(=O)c2ccc(OC)cc2)[C@H]1c1ccccc1,u,n,18.4µM,u,u
O=C(N/C(=C\c1ccc2c(c1)OCO2)C(=O)N1CCOCC1)c1ccccc1Br,n,n,n,n,n
CCCCNC(=O)[C@@](CC)(ONc1ccccc1C(F)(F)F)c1cccc2ccccc12,u,u,15µM,n,n
CC(=O)OCc1c(F)c(F)c(-n2nc(C)cc2C)c(F)c1F,n,n,n,n,n
CCCn1c(-c2ccc(OC)cc2)nc2nc3ccccc3nc21,21µM,n,23µM,n,n
Cc1cccc(C)c1N1CCN(C(c2ccnc3ccccc23)c2nnnn2-c2ccc3c(c2)OCCO3)CC1 (configuration not stated),15µM,u,18µM,u,u
O=C(c1c[nH]c(C(=O)C(Cl)(Cl)Cl)c1)c1ccc(F)cc1Cl,13µM,-62.8,u,n,25.9µM
O=C(CSc1nnc2ccc(-c3ccccc3)nn12)NCC1CCCO1 (configuration not stated),n,u,n,n,n
CCn1c(/N=C/c2ccccc2NS(=O)(=O)c2ccc(C)cc2)nc2ccccc21,u,n,29µM,n,n
COc1ccc(NC(=O)CN(C)C2CCCCC2)cc1Cl,n,n,n,n,n
N#Cc1ccc(/C=C/C(=O)c2ccc3c(c2)OCO3)cc1,23µM,-69,16µM,u,u
O=C1CCN(S(=O)(=O)c2cccs2)c2ccc(C(F)(F)F)cc2N1,n,u,n,n,n
CCNC(=O)c1cc2c(c(-c3cccc(-c4cccnc4)c3)n1)[C@H](CCO)N(S(C)(=O)=O)C2,4.11µM,n,4.61µM,u,2.31µM
O=C(Cn1cnc2c(cnn2-c2ccc(F)cc2)c1=O)NCc1ccco1,5.8µM,n,2.9µM,u,18µM
COc1ccc2nc(N(Cc3cccnc3)C(=O)c3ccc4c(c3)OCCO4)sc2c1,u,x,n,x,x
Cc1cc(C)c(S(=O)(=O)N2CCCC(C(=O)NCc3cccnc3)C2)c(C)c1 (configuration not stated),21µM,n,16µM,n,n
CCCCN(CCCNC(=O)c1cc(Nc2ccc(OC)cc2)nc2ccccc12)Cc1ccccc1,16.4µM,x,20.6µM,x,x
COc1ccccc1CNC(=O)c1ccc2c(c1)N(Cc1ccc(C)cc1)CCS2,u,x,16µM,x,x
CCn1c(=O)n(CC)c2cc(N3CCCCC3)c(NC(=O)Nc3cc(Cl)ccc3OC)cc21,18.4µM,x,23.1µM,x,x
